# Reference: the supplement of paper PMC8728848
# This is one part of a sample in which the strongest signals are shown more often than they occur.
# B1: FliD (Clostridium difficile) (protein)
# chain: MSSISPVRVTGLSGNFDMEGIIEASMIRDKEKVNKAKQDQQIVKWKQEIYRDIIKESKNLYDKYLNGDSPNSITNKKAYSATRITSSDESIIVAKGSAGAEKINYQFAVSQMAEPAKVTIKLNSSDPIVQQFPPNASGASSLNIGGVNIPISEQDTTSTIVSKINSLCADNDIRASYSEMTGELIISRKQTGSSSDIDLKVIGNDSLAGQIASDNGITFTTDASGTKSAVVYGKNLEADVTDDQGRVTHISKEQNSFKIDNIDYNVNSKGSAKLVSVTDTEEATKNMKAFVDDYNALMDKVYGLVTTKKSKDYPPLTDEQKDDMTTEEIEKWEKKAKEGILRNDDELRAFVEDIQSMFFGDADTIIALRKLGISEHENYNKKGQISFNADTFSKALIDDSDKVYKALAGYSSNYDDKGMFEKLKKIVFEYSGSSASKLTKKAGMENSSSASQNVYSKQIAEQERNISRLVEKMNDKEKRLYAKYSALESLLNKYSSQMNYFSQAQGN
# Experiments:
# Test in all cases: glycan array binding signal (z-score within array); higher = stronger binding
# Conditions in all cases: glycan notation: IUPAC condensed, linker removed
# [1] = target: Fuc(a1-2)Gal(b1-3)[Fuc(a1-4)]GlcNAc(b1-2)Man(a1-3)[Fuc(a1-2)Gal(b1-3)[Fuc(a1-4)]GlcNAc(b1-2)Man(a1-6)]Man(b1-4)GlcNAc(b1-4)[Fuc(a1-6)]GlcNAc(b1-4)[Fuc(a1-6)]GlcNAc
# Method in brief: (§1)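 Glycan array data came from 3228 arrays in the Consortium for Functional Glycomics database, and only arrays with an available protein sequence were kept. Glycan names were put into IUPAC-condensed notation, and columns mapping to the same glycan were averaged. The binding signal is a within-array Z-score, averaged across arrays of one protein sequence run at different concentrations or buffers and across linkers. A negative Z-score can be read as non-binding.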
# [2] = target: Fuc(a1-2)Gal(b1-4)[Fuc(a1-3)]GlcNAc(b1-2)Man(a1-3)[Fuc(a1-2)Gal(b1-4)[Fuc(a1-3)]GlcNAc(b1-2)Man(a1-6)]Man(b1-4)GlcNAc(b1-4)[Fuc(a1-6)]GlcNAc
# Method in brief: as §1
# [3] = target: Fuc(a1-2)[Gal(a1-3)]Gal(b1-3)GlcNAc
# Method in brief: as §1
# [4] = target: Fuc(a1-2)[GalNAc(a1-3)]Gal(b1-4)GlcNAc
# Method in brief: as §1
# [5] = target: Fuc(a1-3)[Gal(b1-4)]GlcNAc(b1-2)Man(a1-3)[Fuc(a1-3)[Gal(b1-4)]GlcNAc(b1-2)Man(a1-6)]Man(b1-4)GlcNAc(b1-4)GlcNAc
# Method in brief: as §1
# Gal(a1-3)Gal(b1-3)GlcNAc = target: Gal(a1-3)Gal(b1-3)GlcNAc
# Method in brief: as §1
# [6] = target: Gal(a1-3)Gal(b1-4)GlcNAc(b1-2)Man
# Method in brief: as §1
# Gal(a1-4)Gal(b1-4)GlcNAc = target: Gal(a1-4)Gal(b1-4)GlcNAc
# Method in brief: as §1
# Gal(a1-4)GlcNAc = target: Gal(a1-4)GlcNAc
# Method in brief: as §1
# Gal(b1-2)Gal = target: Gal(b1-2)Gal
# Method in brief: as §1
# Gal(b1-3)Gal = target: Gal(b1-3)Gal
# Method in brief: as §1
# Gal(b1-3)Gal(b1-4)GlcNAc = target: Gal(b1-3)Gal(b1-4)GlcNAc
# Method in brief: as §1
# [7] = target: Gal(b1-3)GlcNAc(a1-6)Gal(b1-4)GlcNAc
# Method in brief: as §1
# [8] = target: Gal(b1-3)GlcNAc(b1-2)Man(a1-3)[Gal(b1-3)GlcNAc(b1-2)Man(a1-6)]Man(b1-4)GlcNAc(b1-4)[Fuc(a1-6)]GlcNAc
# Method in brief: as §1
# [9] = target: Gal(b1-3)GlcNAc(b1-6)Gal(b1-4)GlcNAc
# Method in brief: as §1
# [10] = target: Gal(b1-4)GlcNAc(b1-2)Man(a1-6)Man(b1-4)GlcNAc(b1-4)GlcNAc
# Method in brief: as §1
# [11] = target: Gal(b1-4)GlcNAc(b1-2)[Gal(b1-4)GlcNAc(b1-4)]Man(a1-3)[Gal(b1-4)GlcNAc(b1-2)Man(a1-6)]Man(b1-4)GlcNAc(b1-4)GlcNAc
# Method in brief: as §1
# [12] = target: Gal(b1-4)GlcNAc(b1-2)[Gal(b1-4)GlcNAc(b1-6)]Man(a1-6)[Gal(b1-4)GlcNAc(b1-2)Man(a1-3)]Man(b1-4)GlcNAc(b1-4)[Fuc(a1-6)]GlcNAc
# Method in brief: as §1
# [13] = target: Gal(b1-4)GlcNAc(b1-3)Gal(b1-3)GlcNAc
# Method in brief: as §1
# [14] = target: Gal(b1-4)GlcNAc(b1-3)Gal(b1-4)GlcNAc(b1-2)Man(a1-3)[Gal(b1-4)GlcNAc(b1-3)Gal(b1-4)GlcNAc(b1-2)Man(a1-6)]Man(b1-4)GlcNAc(b1-4)[Fuc(a1-6)]GlcNAc
# Method in brief: as §1
# [15] = target: Gal(b1-4)GlcNAc(b1-3)Gal(b1-4)GlcNAc(b1-3)Gal(b1-4)GlcNAc(b1-3)Gal(b1-4)GlcNAc(b1-2)Man(a1-3)[Gal(b1-4)GlcNAc(b1-3)Gal(b1-4)GlcNAc(b1-3)Gal(b1-4)GlcNAc(b1-3)Gal(b1-4)GlcNAc(b1-2)Man(a1-6)]Man(b1-4)GlcNAc(b1-4)[Fuc(a1-6)]GlcNAc
# Method in brief: as §1
# [16] = target: Gal(b1-4)GlcNAc(b1-3)Gal(b1-4)GlcNAc(b1-3)Gal(b1-4)GlcNAc(b1-3)Gal(b1-4)GlcNAc(b1-3)Gal(b1-4)GlcNAc(b1-2)Man(a1-3)[Gal(b1-4)GlcNAc(b1-3)Gal(b1-4)GlcNAc(b1-3)Gal(b1-4)GlcNAc(b1-3)Gal(b1-4)GlcNAc(b1-3)Gal(b1-4)GlcNAc(b1-2)Man(a1-6)]Man(b1-4)GlcNAc(b1-4)GlcNAc
# Method in brief: as §1
# Gal3S(b1-3)GalNAc = target: Gal3S(b1-3)GalNAc
# Method in brief: as §1
# Gal3S(b1-4)Glc = target: Gal3S(b1-4)Glc
# Method in brief: as §1
# Gal3S(b1-4)Glc6S = target: Gal3S(b1-4)Glc6S
# Method in brief: as §1
# Gal3S6S(b1-4)GlcNAc = target: Gal3S6S(b1-4)GlcNAc
# Method in brief: as §1
# Glc(a1-4)Glc = target: Glc(a1-4)Glc
# Method in brief: as §1
# GlcNAc(b1-3)Fuc = target: GlcNAc(b1-3)Fuc
# Method in brief: as §1
# [17] = target: GlcNAc(b1-4)Gal(b1-4)GlcNAc
# Method in brief: as §1
# Kdn(a2-3)Gal(b1-4)Glc = target: Kdn(a2-3)Gal(b1-4)Glc
# Method in brief: as §1
binder,measurement,setting,value
B1,glycan array binding signal (z-score),[1],-0.156
same,glycan array binding signal (z-score),[2],-0.162
same,glycan array binding signal (z-score),[3],1.88
same,glycan array binding signal (z-score),[4],-0.235
same,glycan array binding signal (z-score),[5],-0.161
same,glycan array binding signal (z-score),Gal(a1-3)Gal(b1-3)GlcNAc,12.1
same,glycan array binding signal (z-score),[6],-0.211
same,glycan array binding signal (z-score),Gal(a1-4)Gal(b1-4)GlcNAc,-0.161
same,glycan array binding signal (z-score),Gal(a1-4)GlcNAc,1.22
same,glycan array binding signal (z-score),Gal(b1-2)Gal,1.49
same,glycan array binding signal (z-score),Gal(b1-3)Gal,-0.262
same,glycan array binding signal (z-score),Gal(b1-3)Gal(b1-4)GlcNAc,-0.236
same,glycan array binding signal (z-score),[7],-0.181
same,glycan array binding signal (z-score),[8],-0.117
same,glycan array binding signal (z-score),[9],0.007
same,glycan array binding signal (z-score),[10],-0.233
same,glycan array binding signal (z-score),[11],-0.254
same,glycan array binding signal (z-score),[12],-0.222
same,glycan array binding signal (z-score),[13],-0.084
same,glycan array binding signal (z-score),[14],1.44
same,glycan array binding signal (z-score),[15],1.2
same,glycan array binding signal (z-score),[16],-0.072
same,glycan array binding signal (z-score),Gal3S(b1-3)GalNAc,0.678
same,glycan array binding signal (z-score),Gal3S(b1-4)Glc,3.41
same,glycan array binding signal (z-score),Gal3S(b1-4)Glc6S,1.24
same,glycan array binding signal (z-score),Gal3S6S(b1-4)GlcNAc,-0.201
same,glycan array binding signal (z-score),Glc(a1-4)Glc,-0.054
same,glycan array binding signal (z-score),GlcNAc(b1-3)Fuc,-0.089
same,glycan array binding signal (z-score),[17],-0.232
same,glycan array binding signal (z-score),Kdn(a2-3)Gal(b1-4)Glc,-0.172
